In PubChem BioAssay (NCATS):
“And” between values parts separate entries of the source, which are not always exact repeats. Equal entries are not always repeated. Inconclusive results are not listed. Values without a mark were called inactive. The source made the active and inactive calls. Calls come from the whole dose curve; as a rule, active = well fitted inhibition curve with a large enough effect; inconclusive = small, poorly fitted or top-dose-only effect; inactive = flat fitted curve, though single readings scatter.

tested on: TAB165; experiment: qHTS profiling for inhibitors of Plasmodium falciparum proliferation (AID 504749); details: P. falciparum in erythrocytes, SYBR Green DNA, 72 h; series mostly up to 28.7 µM
Outline: (§1)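 Three-day growth assay of blood-stage parasites in erythrocytes (0.3% parasitemia, 2.5% hematocrit) at 37 C, 5% CO2, quantified by SYBR Green DNA staining after overnight detergent lysis.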
Note: nearly all actives have a fitted effect of over 60% in size.
Potency is the fitted concentration of half-maximal effect.

Structure (SMILES) | Potency
CCN(CC)C(C)C(=O)c1ccccc1 (configuration not stated) | inactive
NCc1cccnc1 | inactive
NC(=O)CN1CCCC1=O | inactive
CCN(Cc1ccc(Cl)nc1)/C(=C/[N+](=O)[O-])NC | inactive
CNC(=O)NC(O)C(Cl)(Cl)Cl (configuration not stated) | inactive
NC(=O)OCCCc1ccccc1 | inactive
C[C@H]1C(=O)O[C@@H]2CCN3CC=C(COC(=O)[C@](C)(O)[C@]1(C)O)[C@H]23 | inactive
O=C(CCCN1CCC(n2c(=O)[nH]c3ccccc32)CC1)c1ccc(F)cc1 | 1000 nM (active)
CCC1(CC)C(=O)NC(=O)NC1=O | inactive
COc1ccc(C(=O)N2CCCC2=O)cc1 | inactive
CCCCCCCCC(=O)NCc1ccc(O)c(OC)c1 | inactive
O=c1n(Cl)c(=O)n(Cl)c(=O)n1Cl | inactive
CC(C)[N+](C)(CCC(C(N)=O)(c1ccccc1)c1ccccc1)C(C)C | inactive

tested on: W2; experiment: as above; details: P. falciparum in erythrocytes, SYBR Green DNA, 72 h; series mostly up to 28.7 µM
Outline: as §1

Structure (SMILES) | Potency
CCN(CC)C(C)C(=O)c1ccccc1 (configuration not stated) | inactive
NCc1cccnc1 | inactive
NC(=O)CN1CCCC1=O | inactive
CNC(=O)NC(O)C(Cl)(Cl)Cl (configuration not stated) | inactive
NC(=O)OCCCc1ccccc1 | inactive
C[C@H]1C(=O)O[C@@H]2CCN3CC=C(COC(=O)[C@](C)(O)[C@]1(C)O)[C@H]23 | inactive
O=C(CCCN1CCC(n2c(=O)[nH]c3ccccc32)CC1)c1ccc(F)cc1 | 642 nM (active)
COc1ccc(C(=O)N2CCCC2=O)cc1 | inactive
CCCCCCCCC(=O)NCc1ccc(O)c(OC)c1 | inactive
O=c1n(Cl)c(=O)n(Cl)c(=O)n1Cl | inactive

tested on: CRL-7250; experiment: Cytotoxic Profiling of Annotated Libraries Using Quantitative High-Throughput Screening (AID 1296008); details: Five cell lines viability, CellTiter-Glo ATP luminescence, 48-72 h; max response: stronger effect = lower value; for max response: % is set by controls: 0 for no effect and ±100 for the full control effect
Outline: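 Cytotoxicity was measured as CellTiter-Glo ATP luminescence, read after 10 min at room temperature. Compound treatment of the cells lasted 48 or 72 hr at 37 degrees Celsius in a qHTS format.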

Structure (SMILES) | outcome | max response | Potency
ClCCCN1CCN(c2cccc(Cl)c2)CC1 | inactive |  | 
CCN(CC)C(C)C(=O)c1ccccc1 (configuration not stated) |  | -0.537% | 
COc1ccc2[nH]cc(CCN(C(C)C)C(C)C)c2c1 |  | -1.26% | 
CCC(OC(C)=O)C(CC(C)NC)(c1ccccc1)c1ccccc1 (configuration not stated) |  |  | 43700 nM (active)
NCc1cccnc1 |  | -13.7% | 
CCC(=O)OC1(c2ccccc2)CCN(C)CC1 |  | -2.3% | 
CN(C)CCc1c[nH]c2cccc(O)c12 | inactive |  | 
CC1Sc2c(C(=O)O)c(=O)c3cc(F)c(N4CCNCC4)cc3n21 (configuration not stated) |  | -1.22% | 
O=C(O)Cc1ccccc1 |  | -22.4% | 
CCCN(CCC)CCc1c[nH]c2ccccc12 |  | -1.07% | 
CCN(CC)Cc1nccn1-c1ccc([N+](=O)[O-])cc1C(=O)c1ccccc1Cl |  | -12.2% | 
NC(=O)CN1CCCC1=O | inactive |  | 
CCN(Cc1ccc(Cl)nc1)/C(=C/[N+](=O)[O-])NC |  | -14.2% | 
CC[C@H]1C[C@H]2[C@@H]3CCC4=CC(=O)CC[C@@H]4[C@H]3CC[C@]2(C)[C@H]1O |  | -11.6% | 
C[C@H](CN1CCOCC1)C(C(=O)N1CCCC1)(c1ccccc1)c1ccccc1 |  | -21.1% | 
CCOC(=O)c1ncn2c1CN(C)C(=O)c1c(I)cccc1-2 |  | -19.8% | 
CN1CCC(N(Cc2ccccc2)c2ccccc2)CC1 |  | -21.6% | 
CNC(=O)NC(O)C(Cl)(Cl)Cl (configuration not stated) |  | 2.85% | 
C[N+]1(C)[C@@H]2CC[C@H]1CC(OC(=O)C(CO)c1ccccc1)C2 (some centres not stated) | inactive |  | 
CC[C@H]1C[C@@H]2C[C@H]3c4[nH]c5ccc(OC)cc5c4CCN(C2)[C@@H]13 |  | 1.28% | 

Structure (SMILES) | outcome | max response | Potency
CC1COC2(c3ccccc3Cl)c3cc(Cl)ccc3NC(=O)CN12 (configuration not stated) |  | -0.632% | 
CN(C)CCc1c[nH]c2ccc(O)cc12 |  | 4.21% | 
NC(=O)OCCCc1ccccc1 | inactive |  | 
O=C(N[C@@H]1N=C(c2ccccc2F)c2cccc3c2N(CC3)C1=O)c1cc2ccccc2[nH]1 |  | -34.1% | 
CC(CC(C(N)=O)(c1ccccc1)c1ccccc1)N(C)C (configuration not stated) |  | -1.58% | 
C#C[C@]1(O)C=C[C@H]2[C@@H]3CCC4=CC(=O)CC[C@@H]4[C@H]3CC[C@@]21CC |  | 0.605% | 
C[C@@H]1CC[C@H]2[C@@H](C)C(=O)O[C@@H]3O[C@@]4(C)CC[C@@H]1[C@]32OO4 |  | -4.21% | 
COc1cc(N)c(Cl)cc1C(=O)NC1CN2CCC1CC2 (configuration not stated) |  | -0.63% | 
CC(C)=CCN1CC[C@@]2(C)c3cc(O)ccc3C[C@@H]1[C@@H]2C |  | -10.3% | 
C[C@H]1C(=O)O[C@@H]2CCN3CC=C(COC(=O)[C@](C)(O)[C@]1(C)O)[C@H]23 |  | -23.7% | 
O=C(CCCN1CCC(n2c(=O)[nH]c3ccccc32)CC1)c1ccc(F)cc1 |  | -0.196% | 
CCC1(CC)C(=O)NC(=O)NC1=O |  | -2.88% | 
COc1ccc(C(=O)N2CCCC2=O)cc1 |  | -4.75% and 1.19% | 
O=C(CBr)Nc1ccc(Cl)cc1C(=O)c1ccccc1F | inactive |  | 
CCCCCCCCC(=O)NCc1ccc(O)c(OC)c1 |  | -16.7% | 
CC(C)=C[C@@H]1[C@@H](C(=O)OCc2coc(Cc3ccccc3)c2)C1(C)C |  | 2.34% | 
Nc1ccc(Cl)cc1C(=O)c1ccccc1F |  | -4.36% | 
O=c1n(Cl)c(=O)n(Cl)c(=O)n1Cl | inactive |  | 
CC(C)[N+](C)(CCC(C(N)=O)(c1ccccc1)c1ccccc1)C(C)C |  | 3.89% | 
